In the supplement of paper PMC6555819:

How the values were obtained:
Assay in all cases: PBM binding z-score (relative to random genomic background probes); higher = stronger binding; sequences stand for … in GC…GCGATTGACAGCGTAGAATGAAGG
[1] = test system: PPARg:RXRa DBDmut IVT, anti-RXR (DBD mutation: RXRa K156A/R161A, NR concentration 270 nM, RXRa partner concentration 90 nM)
Method in brief: (§1)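 Scanned fluorescence from custom Agilent 4×180K protein-binding microarrays was regression-normalized. Binding z-scores use random background probes as reference. Ligand-free nuclear receptor dimers were incubated on the arrays for 1 h and detected with antibodies against each partner (one per run).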

[2] = test system: PPARg:RXRa IVT, anti-PPARg (NR concentration 270 nM, RXRa partner concentration 90 nM)
Method in brief: as §1

[3] = test system: PPARg DBDmut:RXRa IVT, anti-PPARg (DBD mutation: PPARg1 K132A/R137A, NR concentration 270 nM, RXRa partner concentration 90 nM)
Method in brief: as §1

[4] = test system: PPARg DBDmut IVT, anti-PPARg (DBD mutation: PPARg1 K132A/R137A, NR concentration 270 nM)
Method in brief: as §1

[5] = test system: PPARg homodimer (NR concentration 180 nM)
Method in brief: as §1

[6] = test system: PXR:RXRa (NR concentration 270 nM, RXRa partner concentration 90 nM)
Method in brief: as §1

[7] = test system: PXR homodimer (NR concentration 270 nM)
Method in brief: as §1

[8] = test system: RARa:RXR (NR concentration 270 nM, RXRa partner concentration 90 nM)
Method in brief: as §1

[9] = test system: RARa homodimer (NR concentration 270 nM)
Method in brief: as §1

[10] = test system: RARb:RXRa (NR concentration 270 nM, RXRa partner concentration 90 nM)
Method in brief: as §1

[11] = test system: RARb homodimer (NR concentration 270 nM)
Method in brief: as §1

[12] = test system: RARg:RXRa (NR concentration 270 nM, RXRa partner concentration 90 nM)
Method in brief: as §1

[13] = test system: RARg homodimer (NR concentration 270 nM)
Method in brief: as §1

[14] = test system: RXRa DBDmut IVT, anti-RXR (DBD mutation: RXRa K156A/R161A, NR concentration 90 nM)
Method in brief: as §1

[15] = test system: RXRa homodimer (NR concentration 180 nM)
Method in brief: as §1

[16] = test system: THRa:RXRa (NR concentration 90 nM, RXRa partner concentration 90 nM)
Method in brief: as §1

[17] = test system: THRa homodimer (NR concentration 90 nM)
Method in brief: as §1

[18] = test system: VDR:RXRa (NR concentration 270 nM, RXRa partner concentration 90 nM)
Method in brief: as §1

[19] = test system: VDR homodimer (NR concentration 270 nM)
Method in brief: as §1

Sequence	PBM binding z-score [1]	PBM binding z-score [2]	PBM binding z-score [3]	PBM binding z-score [4]	PBM binding z-score [5]	PBM binding z-score [6]	PBM binding z-score [7]	PBM binding z-score [8]	PBM binding z-score [9]	PBM binding z-score [10]	PBM binding z-score [11]	PBM binding z-score [12]	PBM binding z-score [13]	PBM binding z-score [14]	PBM binding z-score [15]	PBM binding z-score [16]	PBM binding z-score [17]	PBM binding z-score [18]	PBM binding z-score [19]
CCTACTGGGCCACGAATGGTCATTGATTCAGTGA	5.35	5.07	-0.0715	0.085	0.236	-0.684	-0.838	-0.385	-0.616	0.436	0.417	-0.0594	0.262	-0.448	-0.409	-0.231	-0.537	-0.558	-0.38
CCTACTGGGCCAAAGGGCATTGATTCCAATGCTC	4.36	5.09	0.51	-0.625	1.09	0.249	-0.593	0.757	-0.681	1.59	1.16	1.06	0.727	-0.785	0.895	0.159	-0.934	0.0732	-0.17
CGTCCAAGGTGAGAGAGGTCAGTGAATGCCGAGT	2.16	2.49	-1.39	-1.25	2.8	3.75	2.87	3.54	0.726	3.46	4.13	3.38	3.7	0.994	2.89	3.33	1.95	5.51	3.07
ATCTCTAGGGAAGACTCAGTTCAGTGAAGAACGC	0.54	0.0201	0.66	0.331	0.641	0.582	1.3	-0.127	0.457	-0.0542	0.462	-0.132	-0.0509	0.532	-0.129	0.262	0.318	0.408	1.38
CAAACTAGGTCACGAATGGTCAAAGTCGAATGAC	8.28	9.26	2.84	3.79	2.55	2.47	0.0543	3.22	0.681	4.62	3.87	4.77	5.18	1.61	3.82	3.74	1.51	3.05	0.784
TCTTGTAGATCAAGGAGGTTAAGAAAGCCTGAGT	1.66	0.772	0.58	0.0101	0.474	0.734	0.408	0.789	-0.0638	0.468	0.594	0.234	-0.0688	0.581	0.685	0.835	-0.069	1.26	0.29
ACTTACGGGTCAACGAGCTTATAGCACGCGTATA	3.07	3.31	0.724	0.908	1.42	3.19	-0.152	4.16	0.825	4	2.92	5.34	5.01	1.56	6.14	2.46	0.0469	3.97	0.846
GCAGACAGGTGAAACGCAGGTAACACAGGGTGGC	0.623	0.202	0.00158	-0.396	-0.0973	0.067	-0.211	0.594	-0.376	0.622	0.0703	1.1	0.467	-0.772	0.886	1.26	-0.435	-0.439	-0.401
TCATATAGGTAAAAGGAGAAAGTCGGTGTGGTAA	4.08	2.11	0.507	0.375	0.959	0.415	0.686	0.571	1.29	0.195	-0.155	0.181	0.123	1.49	0.649	-0.0526	-0.722	0.929	0.471
ATCGAAAGGTTGACGAGGTGAGTATACACCGTTT	0.0825	1.03	0.76	1.04	0.684	0.914	0.374	1.25	0.63	1.79	1.28	1.47	1.51	0.0329	1.65	2.62	0.747	2.71	0.362
ATCGAAAGGTCGAGCTGAGTATAGAGAAAGGGAA	-0.357	1.22	1.33	0.108	0.956	2.5	-0.467	2.89	0.139	3.94	1.8	4.17	3.96	0.849	4.35	1.96	-0.857	2.53	0.148
ATCGAAAGCTCGTGAGGTGAGTATACAGAAAGGC	-0.799	0.0817	0.275	0.0739	-0.405	-0.403	-0.674	-0.104	-0.351	0.0466	-0.145	-0.029	0.239	-0.842	-0.0851	1.52	0.723	-0.256	-0.704
ACACGGAGGACAAAGGTCAGAGCTACGCCAGTGA	0.363	3.8	0.472	-0.253	3.82	3.92	0.625	4.81	1.1	4.58	4.59	6.1	5.24	1.57	5.15	3.56	0.702	3.46	1.17
